This assay has as its system Plasmodium falciparum NF54 gametocytes. In words: viability index relative to DMSO control (fraction); higher = less gametocyte killing. Particulars: 12.5 µM, incubation time: 72 h. Summed up:
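P. falciparum NF54 gametocytes at stages I–V were treated with compound at 12.5 µM for 72 hr at 37°C under low oxygen in serum-containing medium (0.50% gametocytemia, 1.25% hematocrit), then stained with MitoTracker Red CMXRos and imaged in serum-free medium containing 500 nM dye. The viability index is the gametocyte particle count divided by the plate mean of solvent-only wells.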

Where [1] appears, read: gametocyte stage: Stage I viability index.
Where [2] appears, read: gametocyte stage: Stage II viability index.
The mark [3] stands for this setting: gametocyte stage: Stage III viability index.
Setting [4] is: gametocyte stage: Stage IV viability index.
Setting [5] is: gametocyte stage: Stage V viability index.

Consider `COc1cc(C(=O)ON=C(N)Cc2cccc3ccccc23)cc(OC)c1OC`, for which the viability index turned out to be 0.0175 under setting [1]; 0.0391 under setting [2]; 0.157 under setting [3]; 0.12 under setting [4]; 0.0909 under setting [5].

For the molecule `O=C(Nc1ccc(N2CCCCC2)c(Cl)c1)c1ccc(Br)o1`, the viability index reads like this: under setting [1], 0.673; under setting [2], 0.726; under setting [3], 0.762; under setting [4], 0.787; under setting [5], 0.978.

The molecule `COc1ccc(N2CCN(C(CNC(=O)CC(C)(C)C)c3ccc4c(c3)OCO4)CC2)cc1` (stereo not given) came in with a viability index under setting [1] of 1.04; a viability index under setting [2] of 0.928; a viability index under setting [3] of 1.02; a viability index under setting [4] of 0.826; a viability index under setting [5] of 0.727.

As for `Cc1cccc(-n2ncc3c(=O)[nH]c(-n4nc(C)cc4NC(=O)c4cc5ccccc5o4)nc32)c1`, the viability index runs as follows: under setting [1], 0.466; under setting [2], 0.473; under setting [3], 0.792; under setting [4], 0.9; under setting [5], 0.791.

For the molecule `Cc1cc(Nc2cccc(F)c2)nc(NCc2ccccc2)n1`, the viability index by setting is: under setting [1], 0.0365; under setting [2], 0.436; under setting [3], 0.825; under setting [4], 1.01; under setting [5], 0.429.

As for `Cc1cc(C=C2SC(=Nc3ccccc3)N(C3CCCC3)C2=O)c(C)n1-c1ccc(Cl)cc1`, the viability index was found to be 1.05 under setting [1]; 1.03 under setting [2]; 1.03 under setting [3]; 0.894 under setting [4]; 0.879 under setting [5].

In turn, `CN1CCN(c2c3c(c(C#N)c4nc5ccccc5n24)CCC3)CC1` showed a viability index under setting [1] of 1.02; a viability index under setting [2] of 0.865; a viability index under setting [3] of 1.03; a viability index under setting [4] of 1.05; a viability index under setting [5] of 0.846.

Take `c1ccc2cc3c(Nc4ccc(N5CCOCC5)cc4)ccnc3cc2c1`: the viability index is, setting by setting: under setting [1], 0.0685; under setting [2], 0.499; under setting [3], 0.779; under setting [4], 1.02; under setting [5], 1.19.

As for `CC(Oc1ccc(NC(=O)c2cccs2)cc1)C(=O)c1ccc(Cl)cc1` (stereo not given), the viability index runs as follows: under setting [1], 1.02; under setting [2], 0.883; under setting [3], 0.727; under setting [4], 0.854; under setting [5], 0.974.

Turning to `CC(C)(C)c1ccc2c(c1)CN(Cc1ccc(Cl)cc1)CO2`, the viability index under setting [1] was 0.12; the viability index under setting [2] amounted to 0.192; the viability index under setting [3] is 0.385; the viability index under setting [4] is 0.633; the viability index under setting [5] turned out to be 0.442.

As to `COc1ccc(CN2CCCC(C(=O)c3ccc(C(F)(F)F)cc3)C2)c(O)c1` (stereo not given), the viability index is, setting by setting: under setting [1], 0.049; under setting [2], 0.0866; under setting [3], 0.365; under setting [4], 0.554; under setting [5], 0.779.

With `CCn1c2c(c(=N)c3c1CCC3)CCCC2`, the viability index is, setting by setting: under setting [1], 0.441; under setting [2], 0.795; under setting [3], 0.957; under setting [4], 0.962; under setting [5], 0.701.

The molecule `CC(C)(C)c1ccc(C(=O)Nc2c3c(nn2-c2cccc(Cl)c2)CSC3)cc1` had a viability index under setting [1] of 0.469; a viability index under setting [2] of 0.508; a viability index under setting [3] of 0.825; a viability index under setting [4] of 0.747; a viability index under setting [5] of 0.701.

For the molecule `O=C1CC(O)(C(F)(F)C(F)(F)F)Oc2ccccc21` (stereo not given), the viability index runs as follows: under setting [1], 1.22; under setting [2], 0.957; under setting [3], 1.2; under setting [4], 1.19; under setting [5], 0.813.

For `CCc1ccc(Nc2cc(C)nc3nc(C)nn23)cc1`, the viability index stood at 0.925 under setting [1]; 0.736 under setting [2]; 1.01 under setting [3]; 1.1 under setting [4]; 1.1 under setting [5].

In the case of `CCOc1ccc(-c2nonc2NC(=O)c2cccc(C)c2)cc1OCC`, the viability index runs as follows: under setting [1], 0.0619; under setting [2], 0.0773; under setting [3], 0.0679; under setting [4], 0.222; under setting [5], 0.626.

As for `Cc1ccc(N2C(=O)C3C(C2=O)C2(c4ccccc4)C(=O)C3(c3ccccc3)C(c3ccccc3)=C2c2ccccc2)cc1` (stereo not given), the viability index reads like this: under setting [1], 0.733; under setting [2], 0.916; under setting [3], 1.14; under setting [4], 1.03; under setting [5], 1.01.

In turn, `CCN(CC)c1ccc(NC(=O)c2cccs2)cc1` came in with a viability index under setting [1] of 0.716; a viability index under setting [2] of 0.659; a viability index under setting [3] of 0.758; a viability index under setting [4] of 0.936; a viability index under setting [5] of 1.04.

Take `COc1ccc(Nc2nc(NCc3ccccc3)c3ccccc3n2)cc1`: the viability index reads like this: under setting [1], 0.0331; under setting [2], 0.107; under setting [3], 0.562; under setting [4], 0.593; under setting [5], 0.286.

As for `O=C(NC1CCN(Cc2ccccc2)CC1)c1cc2nc(-c3ccc(Cl)s3)cc(C(F)(F)F)n2n1`, the viability index came to 0.0778 under setting [1]; 0.366 under setting [2]; 0.843 under setting [3]; 0.883 under setting [4]; 1.01 under setting [5].

Regarding `O=c1nc(C=Cc2ccc(Cl)cc2)oc2ccccc12`, the viability index runs as follows: under setting [1], 0.874; under setting [2], 1.01; under setting [3], 1; under setting [4], 0.866; under setting [5], 0.989.

As to `Cc1cc(Nc2ccc3ccccc3c2)n2ncnc2n1`, the viability index came out at 0.567 under setting [1]; 0.521 under setting [2]; 0.755 under setting [3]; 0.79 under setting [4]; 0.626 under setting [5].

For `Cc1ccc(Cl)cc1N1CCN(CCCNC(=O)C2CCN(c3nc4ccccc4[nH]3)CC2)CC1`, the viability index is, setting by setting: under setting [1], 0.158; under setting [2], 0.517; under setting [3], 0.628; under setting [4], 0.426; under setting [5], 0.407.

As for `COc1cccc(Nc2nc(NCCO)c3ccccc3n2)c1`, the viability index reads like this: under setting [1], 0.134; under setting [2], 0.581; under setting [3], 0.728; under setting [4], 0.854; under setting [5], 0.538.

In the case of `OC1CCCCC1C1(NC(=S)Nc2ccccc2)CCCCC1` (stereo not given), the viability index was determined as 0.24 under setting [1]; 0.184 under setting [2]; 0.0868 under setting [3]; 0.108 under setting [4]; 0.247 under setting [5].

As for `CCOC(=O)c1c(C)n(-c2ccccc2)c2ccc(OC(=O)c3cc(OC)c(OC)c(OC)c3)cc12`, the viability index is 1.05 under setting [1]; 0.724 under setting [2]; 0.947 under setting [3]; 0.987 under setting [4]; 1.05 under setting [5].

As to `CCOc1cccc(C(=O)Nc2ccc(-c3nc4ccccc4[nH]3)cc2)c1`, the viability index runs as follows: under setting [1], 0.0751; under setting [2], 0.574; under setting [3], 1.1; under setting [4], 0.894; under setting [5], 0.637.

Regarding `Cc1cc(Nc2ccc(OCc3ccccc3)cc2)nc2cc(O)ccc12`, the viability index under setting [1] came to 0.332; the viability index under setting [2] came out at 0.199; the viability index under setting [3] turned out to be 0.468; the viability index under setting [4] was found to be 0.487; the viability index under setting [5] amounted to 0.481.

Regarding `COc1cc2c(cc1OC)C1=NNC(=O)C1=NC(C)(C)C2`, the viability index was determined as 0.00884 under setting [1]; 0.0058 under setting [2]; 0.0707 under setting [3]; 0.109 under setting [4]; 0.011 under setting [5].

For the molecule `O=C(Nc1ccc(C23CC4CC(CC(c5ccccc5)(C4)C2)C3)cc1)c1cccs1`, the viability index is 0.939 under setting [1]; 0.824 under setting [2]; 0.986 under setting [3]; 0.744 under setting [4]; 1.14 under setting [5].

The record behind these values is the supplement of paper PMC4723716.
